Assay results from PubChem BioAssay (Tox21).
Inconclusive results are not listed. Activity calls are given as the source filed them. Unless noted, calls come from the whole dose curve.

Columns and labels:
[1] = target: Peroxisome proliferator-activated receptor delta (Homo sapiens) (UniProt Q03181); experiment: qHTS assay to identify small molecule agonists of the peroxisome proliferator-activated receptor delta (PPARd) signaling pathway (AID 743212)
Method in brief: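 Quantitative high-throughput agonist screen in a HEK293H beta-lactamase reporter line under UAS control. Compounds in DMSO, at 37 C. Fluorescence read after 2 h with FRET substrate at room temperature.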

[2] = qHTS assay to identify small molecule antagonists of the peroxisome proliferator-activated receptor delta (PPARd) signaling pathway - cell viability counter screen (AID 743213; active = well fitted curve in the direction sought with a large enough effect in the repeat runs; an effect the other way counts as inactive or inconclusive; note: nearly all actives have a fitted effect of over 50% in size)
Method in brief: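 Same-well viability: cells pre-incubated 5 h, dosed with compound plus 300 nM L165041, kept 17 h at 37 C, FRET substrate 2 h RT, then CellTiter-Glo 30 min RT and luminescence.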

[3] = target: Peroxisome proliferator-activated receptor delta (Homo sapiens) (UniProt Q03181); experiment: qHTS assay to identify small molecule antagonists of the peroxisome proliferator-activated receptor delta (PPARd) signaling pathway (AID 743215; active = well fitted inhibition curve with a large enough effect in the signal ratio in the repeat runs, not every such curve was filed as active; the % refers to the signal ratio;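 note: cells stimulated with agonist L165041 at 300 nM final during compound exposure; series mostly up to about 62 µM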)
Method in brief: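 Antagonist-mode beta-lactamase reporter screen: HEK293H cells with UAS-bla under PPARd control, stimulated by 300 nM L165041 (final) alongside test compound for 17 h at 37 C, then FRET fluorescence after 2 h substrate incubation.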

[4] = target: Bile acid receptor (Homo sapiens) (UniProt Q96RI1); experiment: qHTS assay to identify small molecule antagonists of the farnesoid-X-receptor (FXR) signaling pathway (AID 743217; active = well fitted inhibition curve with a large enough effect in the signal ratio in the repeat runs, not every such curve was filed as active; the % refers to the signal ratio)
Method in brief: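 Beta-lactamase reporter under UAS control in HEK 293T cells; compound exposure 16 h at 37 °C in the presence of chenodeoxycholic acid (50 uM final); signal from B/G FRET substrate after 2 h at room temperature.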

[5] = qHTS assay to identify small molecule agonists of the farnesoid-X-receptor (FXR) signaling pathway - cell viability counter screen (AID 743218; active = well fitted curve in the direction sought with a large enough effect in the repeat runs; an effect the other way counts as inactive or inconclusive; note: nearly all actives have a fitted effect of over 45% in size)
Method in brief: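 In GeneBLAzer FXR-UAS-bla HEK 293T cells, compounds act for 16 h at 37 C. Cell viability is then scored in the reporter wells by CellTiter-Glo, 30 min at RT, luminescence.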

[6] = target: Bile acid receptor (Homo sapiens) (UniProt Q96RI1); experiment: qHTS assay to identify small molecule agonists of the farnesoid-X-receptor (FXR) signaling pathway (AID 743220; active = well fitted activation curve with a large enough effect in the signal ratio in the repeat runs, not every such curve was filed as active; the % refers to the signal ratio)
Method in brief: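 Beta-lactamase reporter under UAS control in GeneBLAzer FXR HEK 293T cells (5000/well) measured with LiveBLAzer FRET substrate after 2 h at room temperature. Compound exposure lasted 16 h at 37C.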

[7] = qHTS assay to identify small molecule antagonists of the farnesoid-X-receptor (FXR) signaling pathway - cell viability counter screen (AID 743221; active = well fitted cell-killing curve with a large enough effect in the repeat runs, not every such curve was filed as active; note: nearly all actives have a fitted effect of over 50% in size)
Method in brief: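 CellTiter-Glo, 30 min RT, luminescence; same wells as the LiveBLAzer FRET read. Cells: FXR-UAS-bla HEK 293T. Treatment: compound with chenodeoxycholic acid 50 uM final, 16 h at 37 C.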

[8] = target: Vitamin D3 receptor (Homo sapiens) (UniProt P11473); experiment: qHTS assay to identify small molecule agonists of the vitamin D receptor (VDR) signaling pathway (AID 743222)
Method in brief: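 Agonist activity measured in VDR-bla reporter cells. Exposure 16 h, 37C, 5% CO2; detection by B/G FRET substrate, 2 h RT.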

[9] = target: Vitamin D3 receptor (Homo sapiens) (UniProt P11473); experiment: qHTS assay to identify small molecule antagonists of the vitamin D receptor (VDR) signaling pathway (AID 743223; active = well fitted inhibition curve with a large enough effect in the signal ratio in the repeat runs, not every such curve was filed as active; the % refers to the signal ratio)
Method in brief: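 After VDR-bla cells are plated and left 4 h at 37C, DMSO-dissolved compounds and 3 nM (final) calcitriol agonist are added. Incubation continues 16 h at 37C; FRET beta-lactamase substrate then develops 2 h at room temperature.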

[10] = qHTS assay to identify small molecule agonists of the vitamin D receptor (VDR) signaling pathway - cell viability counter screen (AID 743224; active = well fitted curve in the direction sought with a large enough effect in the repeat runs; an effect the other way counts as inactive or inconclusive; note: series mostly up to about 63 µM; nearly all actives have a fitted effect of over 50% in size)
Method in brief: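 VDR-bla cell line, quantitative HTS format; 16 h compound incubation (37C, 5% CO2); ATP-based CellTiter-Glo luminescence measured in the reporter assay wells.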

[11] = qHTS assay to identify small molecule antagonists of the vitamin D receptor (VDR) signaling pathway - cell viability counter screen (AID 743225; active = well fitted curve in the direction sought with a large enough effect in the repeat runs; an effect the other way counts as inactive or inconclusive; note: nearly all actives have a fitted effect of over 50% in size)
Method in brief: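 Cytotoxicity toward the VDR-bla HEK 293T line was scored by ATP-based CellTiter-Glo luminescence, read in the wells already used for the beta-lactamase readout after 16 h compound treatment under 3 nM 1-alpha,25-dihydroxyvitamin D3 stimulation.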

[12] = qHTS assay to identify small molecule agonists of the NFkB signaling pathway - cell viability counter screen (AID 1159515); note: series mostly up to about 61 µM; nearly all actives have a fitted effect of over 55% in size
Method in brief: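 Viability in NFkB-bla ME-180 cells was measured by CellTiter-Glo luminescence, 30 min room temperature, in wells already treated 5 hr with compounds and read for reporter FRET.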

[13] = qHTS assay to identify small molecule agonists of the endoplasmic reticulum stress response signaling pathway - cell viability counter screen (AID 1159517)
Method in brief: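 Counter-screen wells were identical to the reporter wells. Cells were plated at 1,500 per well and dosed for 5 hr, then read for luminescence 30 min after CellTiter-Glo addition.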

[14] = target: Nuclear receptor ROR-gamma (Homo sapiens) (UniProt P51449); experiment: qHTS assay to identify small molecule antagonists of the retinoid-related orphan receptor gamma (ROR-gamma) signaling pathway (AID 1159521; active = well fitted curve in the direction sought with a large enough effect in the repeat runs; an effect the other way counts as inactive or inconclusive)
Method in brief: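 Readout: ONE-Glo luciferase luminescence, 30 min at room temperature. System: Tet-on RORγ CHO, RORE-LUC. Sequence: compound 2 h, doxycycline 1 uM final, 16 h at 37 C.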

[15] = qHTS assay to identify small molecule agonists of the AP-1 signaling pathway - cell viability counter screen (AID 1159525); note: nearly all actives have a fitted effect of over 55% in size
Method in brief: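 AP-1-bla ME-180 cells in Opti-MEM with 0.5% dialyzed FBS, compound exposure 5 h at 37 C in 15-point titration. Viability read in the same wells as ATP content by CellTiter-Glo luminescence, normalised to tetra-n-octylammonium bromide and DMSO controls.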

[16] = qHTS assay to identify small molecule agonists of the AP-1 signaling pathway (AID 1159526)
[17] = target: Retinoic acid receptor RXR-alpha (Homo sapiens) (UniProt P19793); experiment: qHTS assay to identify small molecule agonists of the RXR signaling pathway (AID 1159527); note: nearly all actives have a fitted effect of over 35% in size
Method in brief: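 Reporter activation is measured as beta-lactamase activity via FRET substrate cleavage (emission 460/530 nm) in HEK 293T cells expressing an RXR-alpha-driven bla construct, following 16 hr compound exposure at 37 C.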

[18] = qHTS assay to identify small molecule antagonists of the retinoid-related orphan receptor gamma (ROR-gamma) signaling pathway - cell viability counter screen (AID 1159520; active = well fitted curve in the direction sought with a large enough effect in the repeat runs; an effect the other way counts as inactive or inconclusive; note: nearly all actives have a fitted effect of over 50% in size)
Method in brief: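 Tet-on ROR gamma CHO cells were given compounds for 2 hr, then doxycycline hyclate at 1 uM final, and incubated 16 hr at 37 C. Viability was measured as ATP content by CellTiter-Glo luminescence.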

[19] = qHTS assay to identify small molecule agonists of the endoplasmic reticulum stress response signaling pathway (AID 1159516; active = well fitted activation curve with a large enough effect in the signal ratio in the repeat runs, not every such curve was filed as active; the % refers to the signal ratio)
Method in brief: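 ER stress element reporter (bla) in HeLa. 1,500 cells/well, overnight attachment; 5 hr compound; 2 hr RT substrate; dual-emission fluorescence.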

Measured: Potency

Sequence of Retinoic acid receptor RXR-alpha (Homo sapiens) (P19793 whole entry, looked up): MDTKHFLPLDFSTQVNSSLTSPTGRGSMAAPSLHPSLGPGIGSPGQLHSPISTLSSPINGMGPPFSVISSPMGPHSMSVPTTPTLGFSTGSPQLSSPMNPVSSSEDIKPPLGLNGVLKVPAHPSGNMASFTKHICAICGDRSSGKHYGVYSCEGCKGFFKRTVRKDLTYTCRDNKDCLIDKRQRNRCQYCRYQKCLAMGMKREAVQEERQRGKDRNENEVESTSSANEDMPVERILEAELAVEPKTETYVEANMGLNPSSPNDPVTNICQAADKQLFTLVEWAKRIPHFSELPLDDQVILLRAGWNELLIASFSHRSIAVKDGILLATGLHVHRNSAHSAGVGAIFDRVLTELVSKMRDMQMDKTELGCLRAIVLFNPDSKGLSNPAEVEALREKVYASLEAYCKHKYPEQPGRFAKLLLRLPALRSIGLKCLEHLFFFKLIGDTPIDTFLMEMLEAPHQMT
Sequence of Bile acid receptor (Homo sapiens) (Q96RI1 whole entry, looked up): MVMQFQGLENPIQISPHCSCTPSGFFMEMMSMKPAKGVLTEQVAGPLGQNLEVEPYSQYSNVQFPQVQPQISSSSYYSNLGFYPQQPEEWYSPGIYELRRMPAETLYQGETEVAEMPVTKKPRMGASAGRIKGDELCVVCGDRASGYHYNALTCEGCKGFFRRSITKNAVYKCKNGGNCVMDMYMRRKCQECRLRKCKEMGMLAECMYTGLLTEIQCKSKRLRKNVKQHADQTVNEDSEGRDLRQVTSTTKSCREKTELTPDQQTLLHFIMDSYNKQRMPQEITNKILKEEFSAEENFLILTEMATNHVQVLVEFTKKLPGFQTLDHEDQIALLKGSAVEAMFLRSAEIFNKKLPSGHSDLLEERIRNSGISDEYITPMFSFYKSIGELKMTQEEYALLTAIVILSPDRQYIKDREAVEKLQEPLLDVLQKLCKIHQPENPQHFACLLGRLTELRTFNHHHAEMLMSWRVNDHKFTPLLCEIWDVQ
Sequence of Vitamin D3 receptor (Homo sapiens) (P11473 whole entry, looked up): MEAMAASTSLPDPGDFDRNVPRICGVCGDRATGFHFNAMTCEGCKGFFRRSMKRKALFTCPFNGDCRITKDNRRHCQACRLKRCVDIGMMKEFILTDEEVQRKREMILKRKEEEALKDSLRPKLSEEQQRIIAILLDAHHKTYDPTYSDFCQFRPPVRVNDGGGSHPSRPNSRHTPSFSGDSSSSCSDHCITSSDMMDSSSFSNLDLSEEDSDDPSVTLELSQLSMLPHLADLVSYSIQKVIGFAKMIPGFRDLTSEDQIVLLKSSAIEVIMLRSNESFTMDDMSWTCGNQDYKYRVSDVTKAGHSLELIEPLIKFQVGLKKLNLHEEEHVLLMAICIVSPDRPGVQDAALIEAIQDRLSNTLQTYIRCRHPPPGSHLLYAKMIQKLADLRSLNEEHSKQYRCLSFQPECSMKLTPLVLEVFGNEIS
Sequence of Peroxisome proliferator-activated receptor delta (Homo sapiens) (Q03181 whole entry, looked up): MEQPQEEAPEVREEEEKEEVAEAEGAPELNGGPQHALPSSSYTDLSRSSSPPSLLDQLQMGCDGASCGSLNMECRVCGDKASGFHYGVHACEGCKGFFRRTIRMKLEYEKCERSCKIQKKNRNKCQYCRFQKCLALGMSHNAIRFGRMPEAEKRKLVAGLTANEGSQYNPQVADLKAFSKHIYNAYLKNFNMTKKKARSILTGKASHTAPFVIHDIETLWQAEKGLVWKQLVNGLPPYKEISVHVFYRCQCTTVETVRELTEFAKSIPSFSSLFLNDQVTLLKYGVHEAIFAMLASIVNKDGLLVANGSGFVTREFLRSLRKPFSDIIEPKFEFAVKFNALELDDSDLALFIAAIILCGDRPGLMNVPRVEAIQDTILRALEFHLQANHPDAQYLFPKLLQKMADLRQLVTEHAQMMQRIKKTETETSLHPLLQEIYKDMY

CNC(=O)Oc1ccc2c(c1)[C@]1(C)CCN(C)[C@@H]1N2C
not listed: [18] | [19]
inactive: all other assays above

CC(=O)OCc1ccccc1
not listed: [4] | [6] | [19]
inactive: all other assays above

CCOC(=O)n1ccn(C)c1=S
not listed: [8] | [9]
inactive: all other assays above

CCO[Si](CCC#N)(OCC)OCC
not listed: [1] | [3] | [8] | [9]
inactive: all other assays above

O=C1CCCC1
not listed: [1] | [3] | [4] | [6] | [9]
inactive: all other assays above

CN(C)c1ccc(Cc2ccc(N(C)C)cc2)cc1
not listed: [9] | [12] | [19]
inactive: all other assays above

CC(C)(C#N)c1cc(Cn2cncn2)cc(C(C)(C)C#N)c1
not listed: [1] | [3] | [9] | [12]
inactive: all other assays above

NCCNCCN
not listed: [4] | [6] | [9] | [12]
inactive: all other assays above

COCCOC(=O)c1ccccc1C(=O)OCCOC
not listed: [4] | [6] | [12]
inactive: all other assays above

COCCCN
not listed: [4] | [6] | [9] | [18]
inactive: all other assays above

Brc1ccc(Br)c(Br)c1
not listed: [1] | [3] | [4] | [6] | [9] | [18] | [19]
inactive: all other assays above
